# Test results taken from PubChem BioAssay (Tox21).
# Values joined by “and” are separate entries in the source; they are usually repeats but may differ in a detail not shown here. Equal values may be shown once. Values without a mark were called inactive. Results filed as inconclusive are left out. Where a call stands in place of a potency, no number is given. Active and inactive are the calls of the source. Unless noted, calls come from the whole dose curve; as a rule, active = well fitted curve in the direction sought with a large enough effect in the repeat runs; inconclusive = weak or mixed curves; inactive = no such curve, though single readings can be large; an effect the other way counts as inactive or inconclusive.
# Key:
# [1] = biological target: Luciferin 4-monooxygenase (Photinus pyralis) (UniProt P08659); assay: qHTS assay to identify small molecule inhibitors of firefly luciferase (AID 1224835); note: nearly all actives have a fitted effect of over 25% in size; note: potency is the fitted concentration of half-maximal effect
# Chain of Luciferin 4-monooxygenase (Photinus pyralis) (P08659 whole entry, looked up): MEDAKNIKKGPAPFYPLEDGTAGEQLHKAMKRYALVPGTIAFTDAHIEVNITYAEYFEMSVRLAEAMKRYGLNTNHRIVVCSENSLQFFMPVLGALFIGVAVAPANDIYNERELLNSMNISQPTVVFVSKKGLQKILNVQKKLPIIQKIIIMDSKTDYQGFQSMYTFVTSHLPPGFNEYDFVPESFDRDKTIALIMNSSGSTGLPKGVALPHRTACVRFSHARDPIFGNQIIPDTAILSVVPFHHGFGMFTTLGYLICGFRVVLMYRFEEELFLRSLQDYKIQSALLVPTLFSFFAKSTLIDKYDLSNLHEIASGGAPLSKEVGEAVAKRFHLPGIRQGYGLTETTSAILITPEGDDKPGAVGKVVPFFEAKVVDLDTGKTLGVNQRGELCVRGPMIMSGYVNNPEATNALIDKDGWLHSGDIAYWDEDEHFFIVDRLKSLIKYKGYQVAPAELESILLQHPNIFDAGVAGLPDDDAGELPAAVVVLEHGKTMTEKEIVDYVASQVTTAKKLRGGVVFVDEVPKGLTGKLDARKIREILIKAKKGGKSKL
# How it was run: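 Inhibition of purified Photinus luciferase is measured by luminescence. Substrate levels (D-luciferin, ATP) sit at their KM values. Each compound is tested in a concentration series.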
# [2] = qHTS assay to identify small molecule agonists of the constitutive androstane receptor (CAR) signaling pathway - cell viability counter screen (AID 1224836); note: nearly all actives have a fitted effect of over 45% in size
# How it was run: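 Using CellTiter-Fluor, viability of HepG2 cells harbouring hCAR and CYP2B6-2.2kb was measured following 23 h incubation with a 15-concentration compound series plus PK11195 (0.75 uM final).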
# [3] = qHTS assay to identify small molecule antagonists of the constitutive androstane receptor (CAR) signaling pathway - cell viability counter screen (AID 1224837); note: nearly all actives have a fitted effect of over 45% in size; note: potency is the fitted concentration of half-maximal effect
# How it was run: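 HepG2 cells stably expressing hCAR and a CYP2B6-2.2kb reporter were plated and pre-incubated 4 hr at 37 C/5% CO2, then given compounds at 15 concentrations plus 50 nM CITCO (final). After 23 hr, viability was read by CellTiter-Fluor fluorescence.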
# [4] = biological target: Nuclear receptor subfamily 1 group I member 3 (Homo sapiens) (UniProt Q14994); assay: qHTS assay to identify small molecule antagonists of the constitutive androstane receptor (CAR) signaling pathway (AID 1224838); note: nearly all actives have a fitted effect of over 40% in size; note: potency is the fitted concentration of half-maximal effect
# Chain of Nuclear receptor subfamily 1 group I member 3 (Homo sapiens) (Q14994 whole entry, looked up): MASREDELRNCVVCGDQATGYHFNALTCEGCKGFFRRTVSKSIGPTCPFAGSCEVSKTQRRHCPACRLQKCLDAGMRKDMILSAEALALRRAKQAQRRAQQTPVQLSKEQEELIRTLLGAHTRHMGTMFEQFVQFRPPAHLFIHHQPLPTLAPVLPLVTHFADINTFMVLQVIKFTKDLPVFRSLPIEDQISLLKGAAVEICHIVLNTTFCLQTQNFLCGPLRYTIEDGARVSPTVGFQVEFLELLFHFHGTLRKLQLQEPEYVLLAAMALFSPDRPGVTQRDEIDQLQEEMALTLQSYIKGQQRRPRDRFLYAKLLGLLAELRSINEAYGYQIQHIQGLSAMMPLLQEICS
# How it was run: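 HepG2 cells stably co-transfected with hCAR and a CYP2B6-2.2kb luciferase reporter were seeded 4 h before compound addition at 15 concentrations. Cells were stimulated with 50 nM CITCO (final) for 24 h at 37 C; luciferase luminescence was then read.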
# [5] = qHTS assay to identify small molecule antagonists of the estrogen related receptor signaling pathway with the pleiotropic PPARgamma coactivator (PGC) from Tox21 10K library - cell viability counter screen (AID 1224840; active = well fitted cell-killing curve with a large enough effect in the repeat runs, not every such curve was filed as active; note: nearly all actives have a fitted effect of over 40% in size; note: potency is the fitted concentration of half-maximal effect)
# How it was run: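 PGC/ERR cells were seeded at 2,000 cells/well and left 6 hours at 37 C/5% CO2 before pin-tool addition of compounds in DMSO. After 17.5 hours at 37 C, CellTiter-Fluor was added and fluorescence read 30 minutes later.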
# [6] = qHTS assay to identify small molecule agonists of the estrogen related receptor signaling pathway with the pleiotropic PPARgamma coactivator (PGC) from Tox21 10K library (AID 1224842); note: nearly all actives have a fitted effect of over 15% in size
# How it was run: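 Luminescence from One-Glo (30 min, room temperature) measured after PGC/ERR cells had 18 h at 37 C with pinned compound (23 nL in DMSO). Cells had been seeded at 2,000 per well and pre-incubated 6 h.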
# [7] = qHTS assay to identify small molecule agonists of the hypoxia (HIF-1) signaling pathway - cell viability counter screen (AID 1224844; calls by dose curve; note: nearly all actives have a fitted effect of over 50% in size; note: potency is the fitted concentration of half-maximal effect)
# How it was run: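 HRE-bla ME-180 cells in medium with 0.5% dialyzed FBS were preincubated 5 hrs at 37C, exposed to compounds for 17 hrs, then viability was read as CellTiter-Glo luminescence after 30 min at room temperature, in the reporter wells.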
# [8] = qHTS assay to identify small molecule agonists of H2AX (AID 1224845; active = well fitted activation curve with a large enough effect in the signal ratio in the repeat runs, not every such curve was filed as active; the % refers to the signal ratio; note: potency is the fitted concentration of half-maximal effect)
# How it was run: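 Phospho-H2AX Ser139 measured by HTRF (ex 320 nm; em 665 and 620 nm) after 24 hr antibody incubation. Compounds, 15 concentrations, 0.76% DMSO, were applied to CHO-K1 cells for 3hr at 37C before lysis.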
# [9] = qHTS assay to identify small molecule antagonists of the estrogen related receptor (ERR) signaling pathway from Tox21 library (AID 1224848); note: nearly all actives have a fitted effect of over 50% in size; note: potency is the fitted concentration of half-maximal effect
# How it was run: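 Antagonist-mode screen of the Tox21 10K library in an NTP-provided ERR reporter cell line; 18 h compound exposure at 37 C, luminescence measured with ONE-Glo.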
# [10] = qHTS assay to identify small molecule agonists of the estrogen related receptor (ERR) signaling pathway from Tox21 library (AID 1224849; calls by dose curve; note: nearly all actives have a fitted effect of over 15% in size); conditions: ERR reporter cell line, ONE-Glo luciferase, 18 h; at 92.4 µM (top of the series) unless noted
# How it was run: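 ERR reporter cell line (NTP) seeded, rested 6 h at 37 C/5% CO2, then pinned with Tox21 compounds in DMSO. After 18 h at 37 C, ONE-Glo luciferase luminescence was read following 30 min at room temperature.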
# [11] = qHTS RealTime-Glo MT Cell Viability Assay in HepG2 cells - 24 hour (AID 1224867); note: nearly all actives have a fitted effect of over 50% in size; note: potency is the fitted concentration of half-maximal effect
# How it was run: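 HepG2 cells (600/well) were dispensed with RealTime-Glo reagents, incubated 5 h at 37 °C, then treated with compounds in DMSO for up to 40 h. Nonlytic NanoLuc luminescence reflecting viable cells was read at each stated time point.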
# [12] = qHTS RealTime-Glo MT Cell Viability Assay in HepG2 cells - 40 hour (AID 1224870); note: nearly all actives have a fitted effect of over 50% in size; note: potency is the fitted concentration of half-maximal effect
# How it was run: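 Real-time viability: cells seeded at 600 per well together with NanoLuc and cell-permeant prosubstrate, compounds added after 5 h incubation. Luminescence tracked at 0, 8, 16, 24, 32 and 40 h of exposure.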
# [13] = qHTS assay to identify small molecule agonists of the hypoxia (HIF-1) signaling pathway (AID 1224846; active = well fitted activation curve with a large enough effect in the signal ratio in the repeat runs, not every such curve was filed as active; the % refers to the signal ratio)
# How it was run: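 HRE-bla ME-180 cells (beta-lactamase reporter under hypoxia response element) were plated at 2,000 cells/well in medium with 0.5% dialyzed FBS, rested 5 hrs, then given compounds in DMSO for 17 hrs at 37C, 5% CO2. Reporter induction was read with CCF4-AM FRET substrate.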
# [14] = qHTS assay to identify small molecule agonists of H2AX - cell viability counter screen (AID 1224847; calls by dose curve; note: nearly all actives have a fitted effect of over 30% in size; note: potency is the fitted concentration of half-maximal effect)
# How it was run: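 Quantitative HTS viability measurement: CHO-K1 wild-type cells in serum (10% FBS) medium, short 3 hr drug exposure at 37C with 0.76% DMSO, CellTiter-Glo luminescent detection.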
# [15] = qHTS RealTime-Glo MT Cell Viability Assay in HEK293 cells - 32 hour (AID 1224868); note: nearly all actives have a fitted effect of over 50% in size; note: potency is the fitted concentration of half-maximal effect
# How it was run: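 HEK293 cells seeded with NanoLuc/prosubstrate reagent, rested 5 h at 37 C, then dosed and kept at 37 C up to 40 h. Nonlytic real-time luminescence from viable cells read at 0, 8, 16, 24, 32 and 40 h.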
# [16] = A CellTox Green Cytotoxicity Assay to monitor cytotoxicity in HEK293 cells - 0 hour (AID 1224869); note: nearly all actives have a fitted effect of over 50% in size
# How it was run: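 HEK293 cells premixed with CellTox Green dye were seeded at 600 cells/well and left 5 h at 37 C/5% CO2 before pin transfer of 23 nL compound in DMSO. Fluorescence from dye bound to dead-cell DNA was read during 40 h treatment.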
# [17] = biological target: Thyrotropin receptor (Homo sapiens) (UniProt P16473); assay: qHTS assay to identify small molecule agonists of the thyroid stimulating hormone receptor (TSHR) signaling pathway (AID 1224843; calls by dose curve; note: nearly all actives have a fitted effect of over 45% in size)
# Chain of Thyrotropin receptor (Homo sapiens) (P16473 whole entry, looked up): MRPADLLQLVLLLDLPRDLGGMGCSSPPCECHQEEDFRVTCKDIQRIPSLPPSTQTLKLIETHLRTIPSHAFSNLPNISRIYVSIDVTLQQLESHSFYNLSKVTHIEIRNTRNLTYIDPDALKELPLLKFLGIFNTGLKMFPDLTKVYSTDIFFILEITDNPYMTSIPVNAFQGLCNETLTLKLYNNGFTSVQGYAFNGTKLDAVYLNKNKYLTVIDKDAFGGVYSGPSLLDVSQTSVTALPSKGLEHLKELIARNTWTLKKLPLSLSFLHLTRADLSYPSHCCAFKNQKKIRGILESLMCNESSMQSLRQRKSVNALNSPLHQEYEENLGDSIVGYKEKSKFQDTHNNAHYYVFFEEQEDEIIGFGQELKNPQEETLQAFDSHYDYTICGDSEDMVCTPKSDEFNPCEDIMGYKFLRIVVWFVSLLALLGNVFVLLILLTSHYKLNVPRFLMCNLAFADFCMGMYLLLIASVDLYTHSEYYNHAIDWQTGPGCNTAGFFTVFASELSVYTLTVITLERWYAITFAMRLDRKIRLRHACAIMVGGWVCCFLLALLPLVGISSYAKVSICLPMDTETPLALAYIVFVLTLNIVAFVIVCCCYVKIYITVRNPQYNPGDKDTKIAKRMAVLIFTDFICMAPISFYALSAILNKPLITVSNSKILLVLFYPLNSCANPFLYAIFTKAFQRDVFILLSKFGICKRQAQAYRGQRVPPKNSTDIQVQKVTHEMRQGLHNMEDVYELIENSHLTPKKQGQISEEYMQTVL
# How it was run: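 Screening of the Tox21 10K collection used HEK293 cells engineered with TSHR at 800 cells per well. After a 30-min room-temperature compound exposure, HTRF cAMP reagents were added and fluorescence recorded 1 h later.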
# [18] = qHTS assay to identify small molecule antagonists of the estrogen related receptor signaling pathway with the pleiotropic PPARgamma coactivator (PGC) from Tox21 10K library (AID 1224841; call rule not given here; note: potency is the fitted concentration of half-maximal effect)
# How it was run: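 PGC/ERR reporter cells were seeded at 2,000 cells/well and held 6 hours at 37 C/5% CO2 before pin-tool addition of compounds in DMSO. After 18 hours at 37 C, One-Glo was added and luminescence read after 30 minutes at room temperature.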
# [19] = biological target: Nuclear receptor subfamily 1 group I member 3 (Homo sapiens) (UniProt Q14994); assay: qHTS assay to identify small molecule agonists of the constitutive androstane receptor (CAR) signaling pathway (AID 1224839); note: nearly all actives have a fitted effect of over 15% in size; note: potency is the fitted concentration of half-maximal effect;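 for activation: HepG2 cells stably carrying human CAR and a CYP2B6 luciferase reporter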
# How it was run: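 Double-stable HepG2 cells (hCAR, CYP2B6-2.2kb) seeded 4 h before compound addition. Exposure 24 h with 0.75 uM PK11195 final. Luciferase detected by ONE-Glo.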
SMILES,Potency [1],Potency [2],Potency [3],Potency [4],Potency [5],Potency [6],Potency [7],Potency [8],Potency [9],"activity change, positive = activation [10]",Potency [11],Potency [12],outcome [13],Potency [14],Potency [15],Potency [16],Potency [17],Potency [18],Potency [19]
O=C(O)C1(c2ccc3c(c2)OC[C@H](Cc2ccc(-c4ccccc4)cc2)[C@H]3O)CCCC1,71 µM (active),inactive,inactive,inactive,inactive,inactive,17.4 µM (active),inactive,61.1 µM (active),-42.3%,inactive,inactive,–,–,–,–,–,–,–
O=C(CBr)c1ccccc1,inactive,inactive,inactive,inactive,inactive,–,inactive,–,–,–,inactive,inactive,inactive,inactive,inactive,inactive,–,–,–
CCCCNP(N)(N)=S,inactive,–,inactive,–,inactive,–,inactive,inactive,–,–,inactive,inactive,inactive,inactive,inactive,inactive,inactive,–,–
CC(=O)c1cc2c(cc1C)C(C)(C)C(C)CC2(C)C (configuration not stated),–,–,inactive,inactive,–,–,43.6 µM (active),101 µM (active),–,–,inactive,inactive,–,89.8 µM (active),inactive,inactive,inactive,–,–
CCOP(=O)(OCC)SCCSCC,–,inactive,inactive,–,inactive,inactive,inactive,–,inactive,-5.82% and 8.45%,inactive,inactive,–,–,inactive,inactive,–,inactive,–
CCCCCC[N+](=O)[O-],–,inactive,inactive,inactive,–,–,inactive,inactive,–,–,inactive,inactive,inactive,inactive,inactive,inactive,inactive,–,inactive
C(=NC1CCCCC1)=NC1CCCCC1,–,–,–,10.9 µM (active) and 21.7 µM (active),38.8 µM (active),inactive,inactive,inactive,13.7 µM (active),-50.9% and -60.1%,13.9 µM (active) and 12.3 µM (active),12.4 µM (active) and 12.3 µM (active),–,25.5 µM (active) and 14.2 µM (active),22 µM (active) and 21.9 µM (active),inactive,inactive,13.7 µM (active),–
ClC=C(Cl)Cl,–,–,inactive,inactive,inactive,inactive,inactive,inactive,inactive,-0.0629%,inactive,inactive,inactive,–,inactive,inactive,inactive,inactive,inactive
CC(C)(C)c1cc([N+](=O)[O-])cc([N+](=O)[O-])c1O,70.8 µM (active),–,15.3 µM (active),17.2 µM (active),–,–,inactive,inactive,–,–,inactive,–,–,inactive,–,inactive,inactive,–,–
CCCCc1c(C)nc(NCC)nc1OS(=O)(=O)N(C)C,–,inactive,–,inactive,–,inactive,inactive,inactive,30.6 µM (active),–,inactive,inactive,inactive,–,11 µM (active),inactive,–,48.6 µM (active),21.7 µM (active)
CC(Cl)C(C)Cl (configuration not stated),inactive,–,inactive,–,inactive,inactive,inactive,inactive,inactive,0.315%,inactive,inactive,inactive,inactive,inactive,inactive,–,inactive,–
CC1CC(CC2CCC(N)C(C)C2)CCC1N (configuration not stated),–,inactive,inactive,–,–,–,inactive,inactive,–,–,inactive,inactive,–,–,55.8 µM (active),inactive,inactive,–,–
CCOP(=O)(OCC)O/C(=C/Cl)c1ccc(Cl)cc1Cl,inactive,–,–,inactive,–,inactive,inactive,inactive,6.86 µM (active),-61.6%,inactive,inactive,inactive,–,21.9 µM (active),inactive,–,2.73 µM (active),27.3 µM (active)
CN1C(=O)NC(=O)C(C)(C2=CCCCC2)C1=O (configuration not stated),inactive,–,inactive,–,inactive,–,inactive,inactive,–,–,inactive,inactive,inactive,inactive,inactive,–,inactive,–,–
O=C1CN=C(c2ccccc2)c2cc(Cl)ccc2N1CC1CC1,inactive,–,inactive,inactive,inactive,inactive,inactive,inactive,51 µM (active),-41.3%,inactive,inactive,inactive,–,–,–,–,25.5 µM (active),–
Cc1c(F)c(F)c(COC(=O)C2C(/C=C(\Cl)C(F)(F)F)C2(C)C)c(F)c1F (configuration not stated),–,–,inactive,–,inactive,–,–,inactive,–,–,inactive,inactive,–,–,inactive,inactive,–,–,–
CCOP(=S)(Oc1ccc([N+](=O)[O-])cc1)c1ccccc1 (configuration not stated),–,inactive,inactive,inactive,inactive,inactive,inactive,inactive,inactive,24.4% (active),inactive,inactive,–,–,inactive,inactive,–,inactive,–
CC(=O)[C@H]1CC[C@H]2[C@@H]3CC[C@H]4C[C@](C)(O)CC[C@]4(C)[C@H]3CC[C@]12C,–,–,inactive,inactive,inactive,inactive,inactive,inactive,inactive,–,inactive,inactive,inactive,–,inactive,–,–,inactive,–
C=CC[C@]1(O)CC[C@H]2[C@@H]3CCC4=CC(=O)CCC4=C3C=C[C@@]21C,inactive,–,–,–,inactive,inactive,–,–,–,-61.2% [at 42.5 µM],–,–,–,39.1 µM (active),16.9 µM (active),inactive,–,–,–
O=C(Nc1ccccc1)Nc1cnns1,–,–,–,inactive,inactive,–,inactive,inactive,–,–,inactive,inactive,inactive,inactive,27.5 µM (active),inactive,inactive,inactive,–
